Most compounds without a hit are left out; they make up all but 6.2% or so of the library.
KB-V1 cytotox = kills drug-selected multidrug resistant KB-V1 cells; KB-V1 MDR cells viability, CellTiter-Glo, 72 h; Potency, µM (top dose mostly 46.1 µM), most hits filed as cytotoxic; 3.4% of 400,000 active; further: nearly all actives have a fitted effect of over 60% in size
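In this primary screen, KB-V1 cells overexpressing P-gp are incubated with library compounds (lowest to highest concentration) for 72 h at 37 degrees C before a luminescent ATP viability read.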
KB-3-1 tox = KB-3-1 parental cell cytotoxicity | 1.4% of 400,000 active | AID 1347075 | Potency, µM (highest dose often 46.1 µM), usual class: cytotoxic | KB-3-1 viability, CellTiter-Glo ATP luminescence, 72 h; further: nearly all actives have a fitted effect of over 60% in size
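KB-3-1 parental drug-naive adenocarcinoma cells in DMEM/10% FBS, incubated 72 h at 37 C with pin-transferred compounds across a concentration series. Viability by CellTiter-Glo luminescence; concentration-response curves fitted after normalization.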
HT1080 IDH1KD tx = HT-1080 IDH1 knockdown cell toxicity (counter line). HT-1080 IDH1 knockdown viability, ATP luminescence, 48 h. Potency, µM (doses to about 46.1 µM), usual class: cytotoxic. 2% of 360,000 active. AID 686971
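Viability of IDH1-knockdown HT-1080 fibrosarcoma cells was assessed by CellTiter-Glo after 48 h at 37 °C with titrated compound; concentration-effect curves were classified by fit quality and response size.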
ATXN2 expr inh = reduces ATXN2 reporter expression in HEK-293 cells; HEK-293 ATXN2-luciferase reporter, luminescence, 24 h; Potency, µM (doses to about 57 µM), most hits filed as inhibitors; 0.72% of 360,000 active; AID 1745845; further: nearly all actives have a fitted effect of over 55% in size
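qHTS (up to 57 uM final) was run with 24 h compound exposure of reporter cells at 37 °C. Each well was multiplexed: SteadyGlo luminescence measured ATXN2-luciferase expression after a fluorogenic Gly-Phe-AFC viability readout (25 uM final).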
HT1080NT lethal = kills 2HG-producing HT-1080-NT fibrosarcoma cells; Potency, µM (doses to about 46.1 µM), actives largely listed as cytotoxic; HT-1080-NT fibrosarcoma viability, CellTiter-Glo ATP luminescence, 48 h; 1.6% of 360,000 active; AID 686970;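 further: NT is the 2HG producing partner of a matched IDH1 knockdown line; nearly all actives have a fitted effect of over 55% in size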
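Viability by CellTiter-Glo luminescence after 48 h compound exposure at 37C of HT-1080-NT cells (750/well, RPMI, 5% FBS). % activity scaled between DMSO wells and medium-only wells, then curve-fitted and categorized by curve class.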
ATXN viability = viability counter-screen for ATXN expression inhibitors; S2 cells (HEK-293 line with an ATXN2-luciferase reporter) viability, CellTiter-Fluor protease fluorescence, 24 h; Potency, µM (highest dose often 56.7 µM), most hits filed as cytotoxic; 0.49% of 400,000 active; further: nearly all actives have a fitted effect of over 40% in size
Each line names hits and unclear results; the compound was inactive in the other large screens. The call rests on the fitted dose curve; in most records, active means well fitted curve in the direction sought with a large enough effect; inconclusive means small, poorly fitted or top-dose-only effect, or another doubt; inactive means no such curve, though single readings can be large; an effect the other way counts as inactive or inconclusive.

CC(=O)/C(=N\Nc1ccccc1Cl)Sc1cccc2cccnc12	KB-V1 cytotox inconclusive, HT1080 IDH1KD tx inconclusive, ATXN2 expr inh inconclusive, HT1080NT lethal 21µM
Cc1cc2c(F)c(Oc3ncnn4cc(OC[C@@H](C)O)c(C)c34)ccc2[nH]1	none (no result: KB-V1 cytotox, KB-3-1 tox, HT1080 IDH1KD tx, HT1080NT lethal, ATXN viability)
Cc1cc(NCCNC2=CC(=O)CCC2)nc2ccccc12	none
CC1CCC(C(C)C)C(OC(=O)C[n+]2cc(-c3ccc(Cl)cc3)n3c2CCCCC3)C1 (stereo not given)	KB-3-1 tox inconclusive, HT1080 IDH1KD tx 21µM, ATXN2 expr inh inconclusive, HT1080NT lethal 21µM, ATXN viability inconclusive
CCN1CCN(c2ccc(S(=O)(=O)N3CCCCC3)cc2NC(=O)c2ccc([N+](=O)[O-])s2)CC1	KB-V1 cytotox inconclusive, KB-3-1 tox inconclusive, ATXN2 expr inh 25.1µM, ATXN viability inconclusive
O=C(/C=C/c1cn(CC(O)CN2CCCCCC2)c2ccccc12)c1cccs1 (stereo not given)	KB-V1 cytotox inconclusive, KB-3-1 tox inconclusive, HT1080 IDH1KD tx 21µM, HT1080NT lethal 18µM (no result: ATXN viability)
CCOc1cc(C(=O)Nc2ccc(-c3nc4cc(Cl)ccc4o3)cc2)cc(OCC)c1OCC	none (no result: HT1080 IDH1KD tx, HT1080NT lethal)
COc1ccc(C(=O)CC2(O)C(=O)N(CCc3ccccc3)c3ccc(Br)cc32)cc1OC (stereo not given)	ATXN2 expr inh inconclusive, ATXN viability inconclusive (no result: HT1080 IDH1KD tx, HT1080NT lethal)
COc1ccc(N2CCN(c3ncnc4c3[nH]c3ccccc34)CC2)cc1	ATXN2 expr inh inconclusive
COc1ccc(N2CCN(Cc3nc4scc(-c5ccccc5)c4c(=O)[nH]3)CC2)cc1	none
CCC1=C(c2ccc(C)cc2)S(=O)(=O)N=C1N1CCC(C(=O)Nc2ccccc2C(=O)OC)CC1	KB-V1 cytotox inconclusive (no result: HT1080 IDH1KD tx, HT1080NT lethal)
COc1ccc2cc(CN(Cc3cccnc3)S(=O)(=O)c3ccccc3)c(=O)[nH]c2c1	KB-V1 cytotox 16.4µM, KB-3-1 tox inconclusive
Oc1cccc(C(O)CNCc2ccc(OCc3ccc(Cl)cc3Cl)cc2)c1 (stereo not given)	KB-V1 cytotox inconclusive, HT1080 IDH1KD tx 16µM, HT1080NT lethal 23µM
N#Cc1ccc(Nc2nc(-c3ccc(O)cc3O)cs2)cc1C(F)(F)F	KB-V1 cytotox inconclusive, KB-3-1 tox inconclusive, HT1080 IDH1KD tx inconclusive, ATXN2 expr inh 25µM, HT1080NT lethal inconclusive, ATXN viability 22µM
Cn1cc(CN2CCCC(C(=O)c3ccc(-c4ccccc4)c(F)c3)C2)cn1 (stereo not given)	KB-V1 cytotox inconclusive, HT1080 IDH1KD tx 16µM, HT1080NT lethal 23µM (no result: ATXN2 expr inh)
N#CSCC(=O)O	none (no result: KB-V1 cytotox, KB-3-1 tox, HT1080 IDH1KD tx, HT1080NT lethal)
O=C(c1ccc(Cl)c(S(=O)(=O)NCc2ccccc2)c1)N1CCN(c2ccccn2)CC1	KB-V1 cytotox 4.1µM, HT1080 IDH1KD tx inconclusive, HT1080NT lethal inconclusive, ATXN viability inconclusive
COc1ccc(S(=O)(=O)N(Cc2cc3cc(C)ccc3[nH]c2=O)CC2CCCO2)cc1 (stereo not given)	KB-V1 cytotox 7.31µM, ATXN viability inconclusive
CC(C)(C)OC(=O)N1CCC(c2c(C(=O)NCC3CCN(C4CCCC4)C3)cnn2-c2cccc(Cl)c2)CC1 (stereo not given)	HT1080 IDH1KD tx 18µM, ATXN2 expr inh inconclusive, HT1080NT lethal inconclusive, ATXN viability inconclusive
N#Cc1ccc(-c2csc(NNC(=O)c3ccccc3)n2)cc1	HT1080 IDH1KD tx 10µM
CCOc1ccc(CC2c3cc(OCC)c(OCC)cc3CCN2C(=O)c2cc(OC)c(OC)c(OC)c2)cc1OCC (stereo not given)	KB-V1 cytotox inconclusive
CCN(C(=O)CCn1cnc2onc(-c3ccc(F)cc3)c2c1=O)c1ccc(OC)cc1	KB-3-1 tox inconclusive (no result: HT1080 IDH1KD tx, HT1080NT lethal)
CCCn1c(=O)c2c(C(=O)OCC)cc(-c3ccco3)nc2n(CCC)c1=O	KB-V1 cytotox 18.4µM
Cc1cc2nc(N3C(=O)CNC3=S)sc2cc1C	KB-V1 cytotox 16.4µM, KB-3-1 tox inconclusive, ATXN2 expr inh inconclusive, ATXN viability inconclusive
CCN(CC)C(=O)C1CCN(C(=O)c2cnn(-c3ccccc3)c2-n2cccc2)CC1	none (no result: HT1080 IDH1KD tx, HT1080NT lethal)
O=Cc1ccccc1C=O	none (no result: KB-V1 cytotox, KB-3-1 tox, HT1080 IDH1KD tx, HT1080NT lethal)
COc1ccc(OC)c(NC(=O)C2CCN(S(=O)(=O)c3c(C)noc3/C=C/c3ccc(C)cc3)CC2)c1	none (no result: HT1080 IDH1KD tx, HT1080NT lethal)
CCn1cc(CN2CCCC(C(=O)c3ccc(-c4ccccc4)cc3)C2)cn1 (stereo not given)	KB-3-1 tox inconclusive, HT1080 IDH1KD tx 23µM, ATXN2 expr inh inconclusive, HT1080NT lethal inconclusive, ATXN viability inconclusive
CCOC(=O)C1=C(C)NC(SC)=C(C#N)C1CC(C)C (stereo not given)	KB-V1 cytotox 5.2µM, KB-3-1 tox 4.1µM, HT1080 IDH1KD tx 2.6µM, HT1080NT lethal 1.8µM, ATXN viability inconclusive
O=C1CC(c2ccccc2)CC(O)=C1C=Nc1ccc(O)cc1 (stereo not given)	none
CCOc1ccc2nc(N3C(=O)CNC3=S)sc2c1	KB-V1 cytotox inconclusive, ATXN2 expr inh inconclusive (no result: ATXN viability)
COc1ccc(N2CCN(C(=S)Nc3cc(C)ccn3)CC2)cc1	none (no result: HT1080 IDH1KD tx, ATXN2 expr inh, HT1080NT lethal, ATXN viability)
Cc1oc(-c2ccc(C(=O)NCCC(C)C)cc2)nc1CS(=O)(=O)c1ccccc1	KB-V1 cytotox inconclusive (no result: HT1080 IDH1KD tx, HT1080NT lethal)
CCCC(=O)N1c2ncnn2C2(CCCCC2)[C@@H]2CCCC[C@@H]21	none (no result: HT1080 IDH1KD tx, HT1080NT lethal)
COc1ccc(/C=N\NC(=O)c2ccccc2OC)cc1COc1ccccc1C	none
Cc1cc(N2CCN(c3ccccc3)CC2)n2cc(-c3ccccc3)nc2n1	KB-V1 cytotox inconclusive, ATXN viability inconclusive
COc1ccc2cc(CN(CC3CCCO3)C(=S)Nc3ccccc3)c(=O)[nH]c2c1 (stereo not given)	KB-V1 cytotox 20.6µM, KB-3-1 tox 5.8µM, HT1080 IDH1KD tx 14.6µM, HT1080NT lethal 25.9µM
O=C(NC(=S)Nc1ccc(N2CCCCC2)cc1)c1cccs1	HT1080 IDH1KD tx 3.98µM, HT1080NT lethal 1.26µM
O=C1CCCC2=C1C(c1[nH]ncc1Cl)N=C(Nc1nc3ccccc3o1)N2 (stereo not given)	none (no result: KB-V1 cytotox, KB-3-1 tox, HT1080 IDH1KD tx, HT1080NT lethal, ATXN viability)
C[C@]12CC[C@H](O)CC1=CC[C@@H]1[C@H]2CC[C@]2(C)C(c3cccnc3)=CC[C@H]12	none (no result: KB-V1 cytotox, KB-3-1 tox, HT1080 IDH1KD tx, HT1080NT lethal, ATXN viability)
CC1CC2(C)Oc3ccccc3CC2C(C)C1CNCCCN(C)C (stereo not given)	KB-V1 cytotox 18µM, KB-3-1 tox 15µM, HT1080 IDH1KD tx 6.5µM, ATXN2 expr inh 14µM, HT1080NT lethal 5.8µM, ATXN viability inconclusive
COc1ccc(C(CCNCc2ccc(F)cc2)c2ccc(F)cc2)cc1 (stereo not given)	KB-V1 cytotox inconclusive, KB-3-1 tox inconclusive, HT1080 IDH1KD tx 23.1µM, ATXN2 expr inh inconclusive, HT1080NT lethal inconclusive, ATXN viability inconclusive
C#CCOCCOCCOCCNc1nc(N2CCN(C(=O)CCCCCCCCCCNC(=O)[C@H]([C@@H](C)CC)n3cc(CCCCN=C(N)N)nn3)CC2)nc(N2CCN(C(=O)CCCCCCCCCCNC(=O)[C@@H]([C@H](C)O)n3cc(C)nn3)CC2)n1	KB-V1 cytotox inconclusive, KB-3-1 tox inconclusive, HT1080 IDH1KD tx 25.9µM, HT1080NT lethal inconclusive, ATXN viability inconclusive
CCN(CC)C(=O)Oc1ccc(Cl)c2cccnc12	none
COc1ccc(OC)c(C2Nc3c(C)cc(C)cc3-c3cc(C)nn32)c1 (stereo not given)	ATXN viability inconclusive (no result: HT1080 IDH1KD tx, HT1080NT lethal)
COCCOC(=O)c1[nH]c2c(c1C)C(=O)C(C(=O)OC)C(C)C2 (stereo not given)	none
